Drawing on PubChem BioAssay, this text covers composite z-score and z-score for five compounds.

The source made the active and inactive calls.

Test [1] deals with PRMT1 (protein arginine N-methyltransferase 1). As to the kind of experiment: PRMT1 binders on small-molecule microarrays, primary screen, biochemical, small-molecule microarray, 635 nm fluorescence (AID 1088).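 Also: binding of Prmt1 protein to compounds spotted on small-molecule microarray slides.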 The following applies: small-molecule microarray binding, higher = more signal.
A short description of test [2]: yeast growth modulation, basal conditions, primary screen, YJM789 clinical isolate, OD600, 24 h (AID 1089).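 Also: growth of clinical yeast isolate S. cerevisiae YJM 789 seeded 1000 cells per well; test concentration not given here.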 The following applies: S. cerevisiae YJM789 growth, higher = more signal, called active from +8 up or from −8 down.
Test [3] is described as follows: fission yeast growth modulation, primary screen, strain 972, OD600, 24 h, no modulator (AID 1090).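 Also: basal condition with compound alone and no growth modifier present; test concentration not given here.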 Particulars: S. pombe 972 growth, higher = more signal, called active from +8 up or from −8 down.
Test [4] is described as follows: S. cerevisiae growth modulation with rapamycin, primary screen, strain BY4716, OD600, 96 h (AID 1091). Also: test concentration not given here. Particulars: higher = more signal, called active from +8 up or from −8 down.
The target of test [5] is Torsin-1A-interacting protein 2 (Homo sapiens) (UniProt Q8NFQ8). Kind of test: LULL1 binders on small-molecule microarray, primary screen, cell lysate, human LULL1 lysate, 635/667 nm fluorescence (AID 1092).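 Also: probe is lysate of COS7 cells overexpressing human LULL1; score merges per-feature 667 nm fluorescence with signal-to-noise.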 Particulars: hLULL1 lysate binding, 635 nm fluorescence, higher = more signal.
Sequence of Torsin-1A-interacting protein 2 (Homo sapiens) (Q8NFQ8 whole entry, looked up): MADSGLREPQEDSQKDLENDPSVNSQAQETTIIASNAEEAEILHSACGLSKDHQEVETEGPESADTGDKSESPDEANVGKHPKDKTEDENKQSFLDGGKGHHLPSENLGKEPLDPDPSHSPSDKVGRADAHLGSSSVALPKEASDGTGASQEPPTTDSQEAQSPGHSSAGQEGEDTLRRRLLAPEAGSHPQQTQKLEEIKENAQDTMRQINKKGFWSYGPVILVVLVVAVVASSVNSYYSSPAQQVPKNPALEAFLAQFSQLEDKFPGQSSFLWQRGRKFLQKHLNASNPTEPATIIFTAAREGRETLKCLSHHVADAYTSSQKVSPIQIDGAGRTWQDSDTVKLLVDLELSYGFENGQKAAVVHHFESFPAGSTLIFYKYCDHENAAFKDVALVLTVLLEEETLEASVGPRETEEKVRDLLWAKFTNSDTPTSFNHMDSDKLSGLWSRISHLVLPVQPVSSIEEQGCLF
Test [6] in a line: E. coli growth modulation, two-sided OD650, primary screen, E. coli filamentation project, strain DRC41, 24 h (AID 1093).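 Also: MC1000 strain lacking acrAB efflux and sulA so SOS filamentation is blocked; test concentration not given here.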 Particulars: OD650, 24 h, higher = more signal, called active from +8 up or from −8 down.
Test [7] can be described thus: small-molecule microarray binders of probe aLefty2, primary screen, biochemical, biotinylated probe, 635/667 nm fluorescence (AID 1094).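 Also: score merges spot fluorescence near 667 nm with spot signal-to-noise ratio.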 The following applies: higher = more signal.
Test [8] relates to Noggin (protein binding on small-molecule microarray). As to the kind of experiment: Noggin binders on small-molecule microarray, primary screen, biochemical, 635/667 nm fluorescence (AID 1095).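 Also: score merges 667 nm feature fluorescence with signal to noise over triplicate slides.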 Particulars: 635 nm fluorescence, higher = more signal.
The target in test [9] is Neurogenic locus notch homolog protein 3 (Homo sapiens) (UniProt Q9UM47). Kind of test: NOTCH3 binders on small-molecule microarray, primary screen, biochemical, 635/667 nm fluorescence (AID 1096). Particulars: NOTCH3 binding, 635 nm fluorescence, higher = more signal.
Sequence of Neurogenic locus notch homolog protein 3 (Homo sapiens) (Q9UM47 whole entry, looked up): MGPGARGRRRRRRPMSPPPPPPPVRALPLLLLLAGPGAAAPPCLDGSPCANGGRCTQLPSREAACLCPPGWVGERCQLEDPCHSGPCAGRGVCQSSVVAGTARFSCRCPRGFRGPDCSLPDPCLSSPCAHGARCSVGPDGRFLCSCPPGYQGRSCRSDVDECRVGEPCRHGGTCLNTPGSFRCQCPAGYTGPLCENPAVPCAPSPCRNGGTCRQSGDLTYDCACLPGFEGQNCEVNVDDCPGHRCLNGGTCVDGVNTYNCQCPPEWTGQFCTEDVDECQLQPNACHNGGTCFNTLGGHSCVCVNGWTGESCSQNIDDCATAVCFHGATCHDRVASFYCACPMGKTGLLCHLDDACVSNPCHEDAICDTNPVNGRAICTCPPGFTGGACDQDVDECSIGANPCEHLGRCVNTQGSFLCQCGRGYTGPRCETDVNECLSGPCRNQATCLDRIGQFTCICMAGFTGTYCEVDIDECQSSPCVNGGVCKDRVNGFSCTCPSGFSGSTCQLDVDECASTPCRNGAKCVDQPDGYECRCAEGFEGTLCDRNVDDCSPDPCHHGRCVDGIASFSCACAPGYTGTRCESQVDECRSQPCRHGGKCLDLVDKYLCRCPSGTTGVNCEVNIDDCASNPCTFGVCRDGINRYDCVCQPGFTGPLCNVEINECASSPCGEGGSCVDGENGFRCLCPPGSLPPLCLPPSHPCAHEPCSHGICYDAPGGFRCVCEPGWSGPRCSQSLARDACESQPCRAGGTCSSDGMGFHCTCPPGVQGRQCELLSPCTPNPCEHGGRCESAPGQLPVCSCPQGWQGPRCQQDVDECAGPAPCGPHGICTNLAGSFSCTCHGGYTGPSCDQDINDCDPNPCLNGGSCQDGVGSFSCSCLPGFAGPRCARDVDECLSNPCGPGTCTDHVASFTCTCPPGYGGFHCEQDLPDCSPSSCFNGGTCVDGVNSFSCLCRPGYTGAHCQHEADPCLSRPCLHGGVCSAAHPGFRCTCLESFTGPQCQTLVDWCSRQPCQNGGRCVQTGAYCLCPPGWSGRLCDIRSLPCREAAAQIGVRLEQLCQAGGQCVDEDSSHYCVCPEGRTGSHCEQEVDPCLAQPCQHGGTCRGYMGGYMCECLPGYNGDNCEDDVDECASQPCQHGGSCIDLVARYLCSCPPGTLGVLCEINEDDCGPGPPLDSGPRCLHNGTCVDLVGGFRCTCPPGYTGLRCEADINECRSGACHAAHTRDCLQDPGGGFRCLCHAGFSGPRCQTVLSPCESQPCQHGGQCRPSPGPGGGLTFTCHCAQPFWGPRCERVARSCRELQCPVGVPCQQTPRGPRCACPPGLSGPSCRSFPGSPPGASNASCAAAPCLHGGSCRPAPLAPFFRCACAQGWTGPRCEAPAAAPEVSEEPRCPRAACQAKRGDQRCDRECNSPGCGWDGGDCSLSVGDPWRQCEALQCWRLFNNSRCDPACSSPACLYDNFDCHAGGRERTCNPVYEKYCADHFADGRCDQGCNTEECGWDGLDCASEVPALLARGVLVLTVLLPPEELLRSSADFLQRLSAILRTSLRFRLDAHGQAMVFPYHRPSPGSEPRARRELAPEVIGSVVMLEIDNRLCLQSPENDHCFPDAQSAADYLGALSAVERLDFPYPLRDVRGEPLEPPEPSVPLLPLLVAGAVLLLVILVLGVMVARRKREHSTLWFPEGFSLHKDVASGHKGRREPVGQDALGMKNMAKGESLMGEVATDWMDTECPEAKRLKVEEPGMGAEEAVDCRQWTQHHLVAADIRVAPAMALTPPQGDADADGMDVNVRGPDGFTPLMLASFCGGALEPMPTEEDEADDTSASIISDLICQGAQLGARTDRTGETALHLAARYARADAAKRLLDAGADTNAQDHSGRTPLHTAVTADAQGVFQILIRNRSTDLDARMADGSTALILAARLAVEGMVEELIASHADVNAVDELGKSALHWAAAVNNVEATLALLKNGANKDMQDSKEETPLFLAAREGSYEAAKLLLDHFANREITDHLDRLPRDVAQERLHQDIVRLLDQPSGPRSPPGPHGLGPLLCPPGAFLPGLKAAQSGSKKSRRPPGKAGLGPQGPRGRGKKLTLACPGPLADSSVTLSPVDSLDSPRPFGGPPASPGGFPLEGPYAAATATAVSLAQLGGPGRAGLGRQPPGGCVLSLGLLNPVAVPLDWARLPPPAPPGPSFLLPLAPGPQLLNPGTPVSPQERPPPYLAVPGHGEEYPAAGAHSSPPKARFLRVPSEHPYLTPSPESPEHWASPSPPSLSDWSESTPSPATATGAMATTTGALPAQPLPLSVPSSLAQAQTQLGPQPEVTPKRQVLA
Test [10] can be described thus: small-molecule microarray binders of probe aEGFR, primary screen, biochemical, biotinylated probe, 635/667 nm fluorescence (AID 1097).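 Also: probe is a biotinylated anti-EGFR antibody binding compounds printed on slides; score combines fluorescence near 667 nm and signal to noise of each spot.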 Particulars: higher = more signal.
Test [11] concerns Plasmodium falciparum Sir2 (PF13_0152, Sir2A). As to the kind of experiment: pfSir2 binders on small-molecule microarrays, primary screen, biochemical, small-molecule microarray, 635 nm fluorescence (AID 1098).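 Also: score merges spot fluorescence intensity with its signal-to-noise ratio.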 Particulars: small-molecule microarray binding, fluorescence 635 nm; higher = more signal.
The nature of test [12]: small-molecule microarray binders of probe aDKK1, primary screen, biochemical, biotinylated probe, 635/667 nm fluorescence (AID 1099).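 Also: score merges 667nm spot fluorescence with signal to noise across triplicate slides; reference of the scale not given here.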 Particulars: higher = more signal.
The nature of test [13]: small-molecule microarray binders of probe aCHRDL2, primary screen, biochemical, biotinylated probe, 635/667 nm fluorescence (AID 1100). Particulars: higher = more signal.
Test [14] in a line: splicing luciferase reporter signal modulators, primary screen, spliceosome inhibition project, cell-based, HEK293, splice +/- reporter (AID 1101).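 Also: HEK293 cells carrying a splicing-competent luciferase reporter gene; test concentration not given here.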 The following applies: luminescence, 24 h, higher = more signal, called active from +8 up or from −8 down. In general terms: In a reporter assay the amount or activity of a reporter protein is the signal.
Test [15] addresses Fibroblast growth factor 10 (Homo sapiens) (UniProt O15520). As to the kind of experiment: FGF10 binders on small-molecule microarrays, primary screen, biochemical, small-molecule microarray, 635 nm fluorescence (AID 1102). Particulars: FGF10 binding, fluorescence 635 nm, higher = more signal.
Test [16] relates to glycogen synthase kinase-3 (GSK3A per assay name; protocol says GSK3B). As to the kind of experiment: GSK3 binders on small-molecule microarrays, primary screen, biochemical, small-molecule microarray, 635 nm fluorescence, GSK3A (AID 1103). Also: the record names both GSK3A and GSK3B. The following applies: small-molecule microarray binding, fluorescence 635 nm; higher = more signal.
For test [17], the target named is Epidermal growth factor receptor (Homo sapiens) (UniProt P00533). Kind of test: EGFR binders on small-molecule microarrays, primary screen, biochemical, small-molecule microarray, 635 nm fluorescence (AID 1104).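 Also: score merges 667 nm emission intensity with spot signal to noise over triplicate slides.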 Particulars: EGFR binding, higher = more signal.
Sequence of Epidermal growth factor receptor (Homo sapiens) (P00533 whole entry, looked up): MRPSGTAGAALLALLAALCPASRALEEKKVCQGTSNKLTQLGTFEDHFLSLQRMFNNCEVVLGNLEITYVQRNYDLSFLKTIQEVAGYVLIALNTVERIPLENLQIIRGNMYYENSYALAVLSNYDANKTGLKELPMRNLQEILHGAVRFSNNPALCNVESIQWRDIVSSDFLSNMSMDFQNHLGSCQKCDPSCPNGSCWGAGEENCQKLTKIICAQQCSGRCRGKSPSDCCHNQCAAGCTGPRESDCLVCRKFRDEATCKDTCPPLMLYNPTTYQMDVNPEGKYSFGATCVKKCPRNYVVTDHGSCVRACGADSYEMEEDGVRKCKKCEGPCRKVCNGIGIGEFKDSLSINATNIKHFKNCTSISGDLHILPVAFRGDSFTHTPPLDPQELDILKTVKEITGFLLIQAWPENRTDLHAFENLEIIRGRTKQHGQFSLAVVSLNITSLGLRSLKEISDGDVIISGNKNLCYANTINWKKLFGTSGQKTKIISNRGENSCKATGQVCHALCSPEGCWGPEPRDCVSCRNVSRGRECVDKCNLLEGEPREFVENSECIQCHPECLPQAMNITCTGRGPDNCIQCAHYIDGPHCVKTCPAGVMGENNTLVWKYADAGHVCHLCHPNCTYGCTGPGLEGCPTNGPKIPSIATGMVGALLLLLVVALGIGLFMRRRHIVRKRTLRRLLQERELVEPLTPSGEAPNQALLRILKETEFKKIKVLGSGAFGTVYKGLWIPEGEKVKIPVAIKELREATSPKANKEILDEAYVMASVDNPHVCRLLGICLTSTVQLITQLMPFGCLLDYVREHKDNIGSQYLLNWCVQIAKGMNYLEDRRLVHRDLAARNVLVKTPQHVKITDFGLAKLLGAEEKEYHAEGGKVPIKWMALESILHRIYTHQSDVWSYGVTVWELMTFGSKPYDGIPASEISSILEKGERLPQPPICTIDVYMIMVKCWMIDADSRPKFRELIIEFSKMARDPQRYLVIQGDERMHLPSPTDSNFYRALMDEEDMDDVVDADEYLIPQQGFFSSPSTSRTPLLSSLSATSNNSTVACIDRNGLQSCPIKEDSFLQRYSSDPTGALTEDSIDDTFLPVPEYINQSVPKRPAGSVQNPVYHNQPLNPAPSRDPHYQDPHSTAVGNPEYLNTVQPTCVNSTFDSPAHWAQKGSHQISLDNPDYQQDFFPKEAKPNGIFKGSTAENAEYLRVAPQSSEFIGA
Test [18] deals with Follistatin-related protein 3 (Homo sapiens) (UniProt O95633). As to the kind of experiment: FSTL3 binders on small-molecule microarrays, primary screen, biochemical, small-molecule microarray, 635 nm fluorescence (AID 1105).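 Also: score merges emission near 667 nm and signal to noise per printed spot across three slides.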 Particulars: FSTL3 binding, higher = more signal.
Sequence of Follistatin-related protein 3 (Homo sapiens) (O95633 whole entry, looked up): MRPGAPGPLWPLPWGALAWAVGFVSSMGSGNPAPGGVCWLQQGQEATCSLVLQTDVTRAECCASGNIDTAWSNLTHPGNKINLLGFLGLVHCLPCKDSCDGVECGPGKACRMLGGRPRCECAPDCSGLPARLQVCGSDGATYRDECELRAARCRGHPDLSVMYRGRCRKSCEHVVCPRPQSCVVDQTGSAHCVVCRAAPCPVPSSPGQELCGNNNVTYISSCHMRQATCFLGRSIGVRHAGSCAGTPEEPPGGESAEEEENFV
The target of test [19] is Dickkopf-related protein 1 (Homo sapiens) (UniProt O94907). As to the kind of experiment: DKK1 binders on small-molecule microarrays, primary screen, biochemical, small-molecule microarray, 635 nm fluorescence scan (AID 1106).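 Also: score merges emission near 667 nm with signal to noise over three replicate slides.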 The following applies: DKK1 binding, higher = more signal.
Sequence of Dickkopf-related protein 1 (Homo sapiens) (O94907 whole entry, looked up): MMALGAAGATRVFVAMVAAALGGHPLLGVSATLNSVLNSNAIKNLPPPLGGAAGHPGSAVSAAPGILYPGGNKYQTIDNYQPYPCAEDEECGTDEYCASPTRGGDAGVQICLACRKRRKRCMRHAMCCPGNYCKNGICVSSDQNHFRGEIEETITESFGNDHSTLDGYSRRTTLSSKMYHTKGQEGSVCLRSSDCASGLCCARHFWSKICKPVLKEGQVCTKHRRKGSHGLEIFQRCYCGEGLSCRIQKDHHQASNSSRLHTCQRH
The subject of test [20] is Inhibin beta A chain (activin A). Kind of test: INHBA (activin A) binders on microarrays, primary screen, biochemical, small-molecule microarray, 635 nm fluorescence scan (AID 1107).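 Also: mouse activin A protein probed at 4.33 µg/mL on printed slides; score merges bound-protein fluorescence near 667 nm with spot signal-to-noise.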 The following applies: small-molecule microarray binding, higher = more signal.

Sequence of Fibroblast growth factor 10 (Homo sapiens) (O15520 whole entry, looked up): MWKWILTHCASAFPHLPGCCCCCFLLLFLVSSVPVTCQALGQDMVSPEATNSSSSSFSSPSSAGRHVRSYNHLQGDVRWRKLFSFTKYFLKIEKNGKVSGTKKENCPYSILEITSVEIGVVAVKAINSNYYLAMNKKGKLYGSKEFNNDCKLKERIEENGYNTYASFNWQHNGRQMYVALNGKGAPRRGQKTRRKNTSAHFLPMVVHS

For `C=CCC(OC(C)=O)[C@@H]1[C@@H](N(Cc2cc3ccccc3o2)C(=O)c2ccc(-c3ccccc3)cc2)c2cc(OCCCO)ccc2N1C(=O)Cc1ccc2ccccc2c1` (stereo not given in full), the composite z-score in test [1] is -0.598; in test [5], 0.898; in [7], -0.166; in test [8] it was -0.125; in test [9] it was -0.376; in test [10], -0.166. Further, the composite z-score was -0.366 in [11]; -0.172 in test [12]; 0.351 in test [13]; -0.0752 in test [15]; -0.418 in test [16]; -0.227 in [17]. For the same compound, the composite z-score was -0.187 in test [18], -0.251 in test [19] and 1.2 in test [20]. In addition, the z-score in [2] was 1.06 (inactive); in test [3], 0.263 (inactive); in [4], 1.49 (inactive); in [6], 0.0672 (inactive); in [14], 0.121 (inactive).

As for `CC[C@@H]1C=C(C(=O)O)[C@H](c2ccc(C(C)C)cc2)N1S(=O)(=O)c1ccc(C)cc1`, the composite z-score is 1.53 in [1]; 3.03 in test [5]; 0.678 in [7]; -0.0177 in test [8]; 1.03 in test [9]; 0.516 in test [10]. For the same compound, the composite z-score in test [11] came to 1.25; in test [12], 1.1; in [13] it was 0.86; in [15] it was 1.08; in test [16], 1.15; in test [17], 0.001. For the same compound, the composite z-score in test [18] is 1.18; in test [19], -0.172; in [20], 0.769. In addition, the z-score in test [2] was -0.921 (inactive); in test [3], 0.242 (inactive); in test [4], -1.07 (inactive); in [6] it was -0.29 (inactive); in test [14], -0.0593 (inactive).

In the case of `O=[N+]([O-])c1ccc(C[n+]2ccc(CCCO)cc2)o1`, the composite z-score was found to be 0.464 in test [1]; 2.46 in test [5]; 0.24 in test [7]; 1.73 in [8]; 1.07 in [9]; 0.296 in test [10]. Besides, the composite z-score in test [11] turned out to be 0.513; in test [12], 0.762; in test [13] it was 0.805; in test [15] it was 1.54; in [16], 0.634; in test [17], 0.396. In addition, the composite z-score amounted to 1.13 in test [18], 1.08 in test [19] and 0.918 in test [20]. Further, the z-score was 0.593 (inactive) in [2]; -12.9 (active) in [3]; -0.302 (inactive) in [4]; -2.76 (inactive) in test [6]; 0.115 (inactive) in [14].

In the case of `COc1ccc(C#Cc2ccc3c(c2)[C@]2(C(=O)N3)[C@H](c3ccc(OCCO)cc3)N3[C@H](c4ccccc4)[C@H](c4ccccc4)OC(=O)[C@H]3[C@@H]2C(=O)Nc2nc3ccccc3s2)cc1`, the composite z-score in test [1] came out at 1.54; in [5], 3.02; in test [7] it was 0.135; in [8] it was 0.57; in [9] it was 1.12; in test [10], 0.238. The composite z-score was determined as 1.29 in [11]; 0.771 in test [12]; 0.72 in test [13]; 1.3 in [15]; 1.29 in test [16]; 0.655 in test [17]. Besides, the composite z-score is 1.38 in test [18], 0.618 in test [19] and 0.331 in test [20]. For the same compound, the z-score in [2] was 2 (inactive); in [3], 0.831 (inactive); in test [4], 1.44 (inactive); in test [6], 2.4 (inactive); in test [14], 3.63 (inactive).

Take `CCOC(=O)C[C@H]1[C@H](OC(=O)c2ccccc2-c2ccccc2)[C@@H](NC(=O)c2ccc(-c3ccccc3)cc2)c2cc(OCCCO)ccc2N1C(=O)c1ccccc1`: the composite z-score is 0.997 in test [1]; 1.99 in test [5]; -0.0888 in [7]; 0.603 in test [8]; 0.695 in test [9]; 0.104 in test [10]. The composite z-score in test [11] was 0.154; in [12], 0.319; in [13], -0.181; in test [15], 0.888; in test [16] it was 0.425; in test [17], 0.31. For the same compound, the composite z-score is 0.645 in [18], 0.531 in [19] and -0.0094 in [20]. The z-score is 0.742 (inactive) in test [2]; 0.5 (inactive) in test [3]; 1.7 (inactive) in [4]; 1.04 (inactive) in [6]; 0.119 (inactive) in [14].
